The source of these data is paper PMC5540273 (PLoS ONE, 2017).
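Note: KINOMEscan kinase panel screen.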

For this assay, the system named is IRAK3. As to conditions: concentration: 1 μM, replicates: in singlicate; n = 1.
Take `COc1cc2ncnc(Nc3ccc(OCc4ccccc4Br)c(Cl)c3)c2cc1OC.Cl` [GI261590]: the “%Inh” value was 13%. As to `CSc1nn2c(=O)cc(N3CCOCC3)nc2n1Cc1cccc(Cl)c1Cl` [GSK2347225], the “%Inh” value is given as 0%. In the case of `Fc1cccc(COc2ccc(Nc3ncnc4sc(-c5ccc[nH]5)cc34)cc2Cl)c1` [GW707818], the “%Inh” value was found to be 0%. For `Cl.O=S(=O)(c1cccc(F)c1)c1ccc(Nc2ncnc3cc(Br)sc23)cc1Cl` [GSK306886] the value was 0%; for `CN1c2ccc(-c3ccc(C(=O)NCCO)cc3)cc2-c2[nH]ncc2S1(=O)=O`, 44%.

As to `COc1ccc(-c2nc3n(c2-c2ccncc2)CCC3)cc1` [SKF-104493], the “%Inh” value stood at 0%. Consider `Nc1nc(-c2ccc3c(N)n[nH]c3c2)cc(N2CCCCC2)n1` [GSK2228768], for which the “%Inh” value stood at 0%. For `Cn1ccc2ncnc(Oc3ccc(NC(=O)Nc4cccnc4)c(Cl)c3)c21` the value was 12%; for `Clc1cc(Nc2ncnc3cc[nH]c23)ccc1OCc1ccccn1`, 19%.

Regarding `Cl.Cl.c1ccc(-c2cc3ccncc3cc2OC2CCNCC2)cc1` [GSK1122999], the “%Inh” value is given as 24%.

As for `Fc1ccc(Nc2nccc(-c3c(-c4ccc(Cl)cc4)nn4ncccc34)n2)cc1F` [GW829058], the “%Inh” value stood at 7%.

As to `C[C@H]1CC[C@@H](C(=O)Nc2ccccc2)CN1c1cc(-c2ccc3c(N)n[nH]c3c2)nc(N)n1` [GSK2283293], the “%Inh” value was 16%. In the case of `FC(F)(F)c1cc(Nc2nccc(-c3c(-c4ccc(Cl)cc4)nn4ncccc34)n2)ccc1Cl` [GW829351] it was 0%; in that of `FC(F)(F)c1ccc(-c2cc(-c3c[nH]nc3-c3ccccn3)ccn2)cc1` [GW599550], 5%.

In the case of `Nc1nc(-c2cccnc2)c(-c2ccnc3ccccc23)s1` [GW684083], the “%Inh” value is listed as 16%.

`Cl.c1ccc(Cn2ncc3cc(Nc4ncnc5ccccc45)ccc32)cc1` [GW273749]: the “%Inh” value is listed as 0%. As for `O=C(NCCCN1CCCC1=O)c1cnc(NCc2cc(Cl)ccc2Cl)nc1NC1CCNCC1`, the “%Inh” value is listed as 0%. `Cc1ccc(O)cc1Nc1cc(C(F)(F)F)nc2ccc(-c3ccncc3)cc12` [GW630823]: the “%Inh” value turned out to be 56%. In the case of `C[C@@H]1CCN(C(=O)CO)C[C@@H]1N(C)c1ncnc2[nH]ccc12` it was 19%; in that of `COc1ccc(NC(=O)Nc2ccc(C)c(-c3ccc(C(=O)Nc4ccncc4)cc3)c2)cc1` [GSK1398475], 0%. For `O=c1cc(N2CCOCC2)nc2n(Cc3cccc(Cl)c3)ccn12` [GSK2296823], the “%Inh” value is on record as 32%. In the case of `CC(C)N1CCC(n2cnc(-c3ccc(F)cc3)c2-c2ccnc(N)n2)CC1` [SB-223132] it was 23%. `Clc1cccc(-c2nc(Nc3ccncc3)c3ccccc3n2)c1` [GW873004]: the “%Inh” value was 9%. For `COC(=O)c1c(-c2ccccc2)c2cc(Cl)ccc2c(=O)n1Cc1ccc(S(C)(=O)=O)cc1` the value was 19%.

Regarding `Oc1ccc2ncnc(Nc3ccc(OCc4ccccc4)cc3)c2c1` [GI262866], the “%Inh” value is 0%. For `COc1cc2c(Nc3cccc(NC(=O)c4ccccc4)c3)ncnc2cc1OCCCN1CCOCC1` [GSK223810] the value was 41%; for `CCc1nc(-c2cccc(C)c2)c(-c2ccnc(NC(=O)c3ccccc3)c2)s1`, 1%. In the case of `Clc1ccc(-c2cc(-c3c[nH]nc3-c3ccccn3)ccn2)cc1` [GW681251] it was 0%. In the case of `Nc1nc(-c2ccc3c(N)n[nH]c3c2)cc(N2CCC[C@@H](C(=O)Nc3ccccc3)C2)n1.O=C(O)C(F)(F)F.O=C(O)C(F)(F)F` [GSK2288359] it was 0%. With `CCn1c(-c2ccncc2)nc2cnccc21` [SB-735216], the “%Inh” value is 0%. In the case of `Cn1ccc2ncnc(Nc3ccc(Oc4cccc(Cl)c4)c(Cl)c3)c21` it was 6%; in that of `Fc1ccc(-c2ncn(CCCNCc3ccccc3)c2-c2ccncc2)cc1`, 9%.

Turning to `CC(C)(C)OC(=O)NC1CCCN(c2cc(-c3ccc4c(N)n[nH]c4c3)nc(N)n2)C1` (stereo not drawn) [GSK2286096], the “%Inh” value was 0%. Take `CC(=O)Nc1n[nH]c2ncc(-c3ccccc3)cc12` [SB-548492]: the “%Inh” value is 25%. In the case of `COc1ccc(Nc2nccc(N3CCC(NC(=O)Nc4ccc5c(c4)OCO5)C3)n2)cc1` (stereo not drawn) [GSK1379745] it was 11%; in that of `CN1CCC(n2cnc(-c3ccc(F)cc3)c2-c2ccnc(NC3CCNCC3)n2)CC1` [SB-229482], 0%.
